Measured values: PubChem BioAssay (NCI)
This is part of a sample that, as a whole, favours compounds with a hit. Of some 79,000 tested, about 15% had one in any assay. A number with no mark means an inactive call. Active and inactive are the calls of the source. Rule as the data show it: active = growth inhibition above about 70%; inactive = the rest.

Legend:
[1] = NCI Yeast Anticancer Drug Screen. Data for the rad50 strain (AID 155);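 also: 0% = growth of vehicle-only cultures of the same strain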; conditions: S. cerevisiae rad50 strain growth inhibition; at 50.0 µM; active compounds read high
How it was run: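 Cells are treated with compound, grown, and their growth is then scored against vehicle-only cultures of the same repair-deficient yeast strain.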

[2] = NCI Yeast Anticancer Drug Screen. Data for the mec2-1 strain (AID 157); conditions: S. cerevisiae mec2-1 strain, at 50.0 µM, active compounds read high
How it was run: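 mec2-1 yeast strain, carrying an alteration in DNA damage repair or cell cycle control, was exposed to compounds; growth inhibition was measured relative to vehicle-treated controls.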

[3] = NCI Yeast Anticancer Drug Screen. Data for the sgs1 mgt1 strain (AID 161);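 also: 0% = growth of cultures given vehicle only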; conditions: S. cerevisiae sgs1 mgt1 strain, at 50.0 µM, active compounds read high
How it was run: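 Percent growth inhibition was derived by comparing compound-exposed mutant yeast with vehicle-exposed cultures. The strain carries alterations in DNA damage repair.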

[4] = NCI Yeast Anticancer Drug Screen. Data for the cln2 rad14 strain (AID 165);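 also: 0% = growth equal to vehicle treated cultures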; conditions: S. cerevisiae cln2 rad14 strain, at 50.0 µM, active compounds read high
How it was run: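 Yeast carrying cln2 and rad14 alterations (cell cycle control and DNA damage repair) were exposed to compounds. Growth inhibition was measured against vehicle-treated controls.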

[5] = NCI Yeast Anticancer Drug Screen. Data for the bub3 strain (AID 167); conditions: S. cerevisiae bub3 mutant strain, at 50.0 µM, active compounds read high
How it was run: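 Part of a panel of yeast mutants defective in DNA damage repair or cell cycle regulation. Each strain is grown with compound, and inhibition is calculated relative to solvent-treated cultures.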

[6] = NCI Yeast Anticancer Drug Screen. Data for the mlh1 rad18 strain (AID 175); conditions: S. cerevisiae mlh1 rad18 strain growth inhibition; at 50.0 µM; active compounds read high
How it was run: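 Growth inhibition of the yeast strain was measured after compound exposure and expressed relative to vehicle-treated controls. The strain carries defined defects in DNA damage repair.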

Structure (SMILES)	growth inhibition [1]	growth inhibition [2] [%]	growth inhibition [3]	growth inhibition [4] [%]	growth inhibition [5] [%]	growth inhibition [6]
CCC(C)Sc1nc2ccc(NC(=O)/C=C/C(=O)O)cc2s1 (stereo not given)	31.5%	10	11.7%	15.7	13.5	16.1%
CC(=O)OCc1cc2c(cc1CNCc1ccccc1)OCO2	12.5%	-2.15	7.25%	-31.4	5	7.25%
COc1cc(C(c2ccc(O)c(OC)c2)c2ccc(O)c(OC)c2)ccc1O	31.9%	15.2	34.6%	30.1	4.95	24.9%
Cc1cccc2c(C=O)c[nH]c12	8.9%	-3.1	-13.4%	-9.55	4.95	14.2%
COc1ccc(C)c(CN(C)C)c1	7.85%	-7.7	8.35%	5.25	-1.2	23.6%
Cc1ccc(Sc2cc([N+](=O)[O-])cc(Sc3ccc(C)cc3)c2Sc2ccc(C)cc2)cc1	22.2%	-24.7	10.4%	5.25	1.35	-11.7%
Cc1ccc(-c2c(C#N)c(S)n(NS(=O)(=O)c3ccc(C)cc3)c(=O)c2C#N)cc1	46.1%	57.3	59.9%	28.6	39.6	59.9%
CN(Cc1ccccc1)C(=O)c1ccc(Cl)cc1	-1.35%	3.75	6.25%	0.6	1.25	-0.1%
CC1(C)CCCC2(C)C(C(=O)O)C3CCC45OC3(CC12)OC(=O)C4C1(C)CCCC(C)(C)C1CC5=O (stereo not given)	2.15%	5.65	-0.9%	2.85	-2.1	9.25%
O=C(O)CCCCCCCCC(=O)O	-7.55%	-39	7.9%	-12.6	-23.8	-17.6%
CCN(CC)CCOc1cccc(Oc2ccccc2)c1	74% (active)	62.7	72.8% (active)	68.2	53	84% (active)
Cn1nc(C(F)(F)C(F)(F)C(F)(F)F)nc1C(F)(F)C(F)(F)C(F)(F)F	12.6%	3.6	4.45%	-3.75	-2.15	10.6%
CC/C(=N/NC(=O)c1ccccc1)c1ccccc1	-18.9%	9.5	8.7%	-19.4	8.5	-17.7%
Cc1c2ccnc(C#N)c2c(C)c2c1[nH]c1ccccc12	-19.8%	3	-16.9%	-13.3	12.8	7.5%
CCCCCCCCCC(O)CO (stereo not given)	-20.6%	-20.7	-23.8%	6.4	-10.6	-5.95%
Cc1ccc(C(=O)C[n+]2ccccc2)c(O)c1	-5.45%	-9.9	8.85%	-38	4.65	14.1%
CC(C)CN(CC(C)C)C(=S)[S-].CC(C)CN(CC(C)C)C(=S)[S-].[Zn]	54.5%	12.7	55%	21.4	4.65	32.4%
NCCN=C(N)C(N)=NCCN	19.1%	5.3	-2.35%	-54.5	7.45	8.1%
CN(C)c1ccc(/C=C/c2nc3ccc(Cl)cc3[nH]2)cc1	-5.55%	0.1	-1.9%	5.75	-8.2	-14.1%
O=C1OC(c2cccc([N+](=O)[O-])c2)=N/C1=C\c1ccccc1	17.2%	12.1	14.6%	18.4	15.3	24.6%

Structure (SMILES)	growth inhibition [1]	growth inhibition [2] [%]	growth inhibition [3]	growth inhibition [4] [%]	growth inhibition [5] [%]	growth inhibition [6]
CC(C)N(C(=O)c1ccc([Si](C)(C)C)c(C(=O)N(C(C)C)C(C)C)n1)C(C)C	30.6%	19.8	20.9%	9.4	0.1	28.5%
BrC1C2CC/C=C\CCC12 (stereo not given)	43.9%	22.7	10.9%	11.6	18	13.9%
COC(=O)C12C3C4C1C1C2C3C41C(=O)N(C(C)C)C(C)C (stereo not given)	7.75%	-1.45	-3.4%	-3.55	3.5	-14%
Nc1nc(N)c2cc(S(=O)(=O)c3ccc(Cl)cc3)ccc2n1	21.9%	36.1	12.5%	-12.2	17.8	28.6%
FC(F)(F)c1cccc(C2SCc3nc4ccccc4n32)c1 (stereo not given)	-16.4%	6.6	7.1%	0.45	23.9	21.7%
CC(=O)OC1C=CC2Oc3ccc(C)cc3C1(C)O2 (stereo not given)	12.8%	-4.05	14.4%	28.2	23.6	34.9%
CC1=NN(c2cccc([N+](=O)[O-])c2)C(=O)C1	13.9%	-25	10.7%	-5.7	16.8	32.6%
COc1ccc(C(c2cc3c(cc2O)OCO3)N2CCN(C(c3ccc(OC)cc3)c3cc4c(cc3O)OCO4)CC2)cc1 (stereo not given)	17.1%	0	5.05%	15.1	-1.65	19.8%
Cc1cc2cccc(C)c2[nH]1	-11.4%	-4.75	18.6%	0.5	4.6	-9.2%
CN(C)C=S	-4.6%	1.9	-9.85%	-12.6	-13.1	-4%
CC1(C)[C@@H]2CC[C@](C)(O)[C@H]1C2	0.45%	-1.05	-1.65%	8.5	-3.15	2.3%
CN(C)C(=O)c1ccc(-c2ccccc2)cc1O	-10.3%	20.2	0.05%	-18.1	-10.1	-4.65%
Cc1ccc(S(=O)(=O)NCCCN(CCCNS(=O)(=O)c2ccc(C)cc2)S(=O)(=O)c2ccc(C)cc2)cc1	-8.25%	-10.8	-5.1%	-70.5	-19.4	-12.2%
CN(CC(=O)NC(=O)c1ccccc1)Cc1ccccc1	-1.7%	-9.25	3.95%	-37	3.55	-7.8%
O=Cc1ccc(C(=O)O)cc1	-1.35%	-14.6	0.25%	-13.2	-12.8	-9.6%
CCOC(=O)N1N=C(c2ccccc2)OC2(N3CCOCC3)CCC(C(C)(C)C)CC12 (stereo not given)	12.8%	5.1	4.6%	5	-3	-2.4%
CC(=O)OCC#Cc1ccccc1	-10.9%	-14.1	-0.2%	-17.6	19.4	-1.2%
Cc1ccc(S(=O)(=O)OC(c2ccccc2)c2ccccc2)cc1	-7.05%	-10.9	-0.4%	-17.4	0	-28.8%
CC1(C)S[C@H](c2ccccc2C(=O)O)N[C@@H]1CC(=O)O	-35.3%	-6.9	-49.5%	-21.7	-26.5	-31.4%
CC(C)OC(=O)Nc1cccc(C(=O)O)c1	-6.55%	-6.55	-2.8%	-14.5	-16.4	-0.85%
